Screens: PubChem, National Center for Advancing Translational Sciences (NCATS)
DT40 TDP1 no CPT = qHTS for Inhibitors of human tyrosyl-DNA phosphodiesterase 1 (TDP1): qHTS in cells in absence of CPT | Potency, µM (highest dose often 46.2 µM), for inactives: top-dose activity change, negative = growth inhibition, usual class: inhibitors | 420,000 compounds, 15% hits | DT40 Tdp1-/- hTDP1 cells, no CPT, ATP luminescence, 48 h | AID 686978, 2013; also: nearly all actives have a fitted effect of over 55% in size
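Camptothecin absent (DMSO only). Human TDP1-complemented DT40 knockout cells, 400 cells/well, 37 °C for minimum 48 hr; ATP measured via CellTiter-Glo, 30 min dark incubation, luminescence.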
RORgamma inh = inhibitors of mouse ROR gamma transcriptional activity. P51450. Drosophila S2 Gal4-RORgamma UAS-luciferase reporter, 20 h. Potency, µM (series often up to 53.6 µM), for the others: at the top dose activity change, negative = inhibition, hits mostly inhibitors. 310,000 compounds, 5.4% hits; also: nearly all actives have a fitted effect of over 60% in size
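Drosophila S2 cells stably expressing Gal4-DBD/mouse RORγ fusion under metallothionein promoter plus UAS-luciferase; compound 1 h, then 700 uM CuSO4 induction for 20 h at ambient temperature; inhibition read as reduced luminescence.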
DT40 TDP1 CPT = DT40-hTDP1 cell growth loss with CPT; chicken DT40 Tdp1-/-;hTDP1 cells + 20 nM CPT, ATP luminescence, 48 h; Potency, µM (series often up to 46.2 µM), for the others: top-dose activity change, negative = growth inhibition, hits mostly inhibitors; 420,000 compounds, 12% hits; also: nearly all actives have a fitted effect of over 55% in size
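Chicken DT40 Tdp1-/- cells stably complemented with human TDP1 were seeded at 400 cells/well in medium containing 20 nM camptothecin, exposed to pin-transferred compounds, and grown at 37 °C for at least 48 hr. Viability was read as ATP luminescence.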
TDP1 inh = blocks human tyrosyl-DNA phosphodiesterase 1; AID 485290; Q9NUW8; Potency, µM (titrated, usually from 130 µM), without a hit: at the highest dose activity change, negative = inhibition, most hits filed as inhibitors; 350,000 compounds, 0.28% hits; recombinant TDP1, AlphaScreen DNA substrate cleavage; also: nearly all actives have a fitted effect of over 40% in size
Target sequence (Q9NUW8 whole entry, looked up): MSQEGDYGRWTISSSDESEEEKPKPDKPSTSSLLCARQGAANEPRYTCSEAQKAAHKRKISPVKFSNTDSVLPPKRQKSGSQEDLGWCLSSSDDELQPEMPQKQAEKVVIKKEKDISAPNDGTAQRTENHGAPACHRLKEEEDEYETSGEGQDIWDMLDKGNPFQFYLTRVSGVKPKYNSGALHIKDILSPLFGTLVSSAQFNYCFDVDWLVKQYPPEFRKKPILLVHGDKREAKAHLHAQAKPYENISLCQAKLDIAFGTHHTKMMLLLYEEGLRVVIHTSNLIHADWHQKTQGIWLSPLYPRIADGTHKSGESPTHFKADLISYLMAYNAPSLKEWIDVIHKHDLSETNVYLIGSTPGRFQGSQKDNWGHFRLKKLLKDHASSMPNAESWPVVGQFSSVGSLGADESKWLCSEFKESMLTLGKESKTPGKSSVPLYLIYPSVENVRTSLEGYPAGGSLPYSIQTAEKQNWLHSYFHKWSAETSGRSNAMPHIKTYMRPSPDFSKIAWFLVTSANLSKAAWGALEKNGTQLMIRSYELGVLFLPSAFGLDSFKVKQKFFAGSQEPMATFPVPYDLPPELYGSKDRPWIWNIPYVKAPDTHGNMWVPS
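Signal: AlphaScreen proximity between streptavidin donor and anti-FITC acceptor beads on intact substrate. Reaction: Tdp1 1 nM, substrate 15 nM final, 5 min RT after 15 min compound preincubation.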
VP16 counter = Gal4-VP16 reporter inhibition counter-screen; Potency, µM (doses to about 53.6 µM), for the others: at the top dose activity, negative = inhibition, hits mostly inhibitors; 310,000 compounds, 3.5% hits; Drosophila S2 Gal4-VP16 UAS-luciferase, luminescence, 20 h;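 also: Gal4-VP16 expression switched on by copper sulfate through the metallothionein promoter; nearly all actives have a fitted effect of over 50% in size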
* = called active by the depositor; ? = inconclusive; / = not tested or not shown; [ ] = remark or other dose. Most compounds without a hit are left out; they make up all but 19% or so of the library. Calls follow the shape of the dose curve; as a rule, active = well fitted curve in the direction sought with a large enough effect; inconclusive = small, poorly fitted or top-dose-only effect, or another doubt; inactive = no such curve, though single readings can be large; an effect the other way counts as inactive or inconclusive. % is scaled to controls: 0 for no effect and ±100 for the full control effect; potency is read from the fitted curve at half-maximal effect.

SMILES | DT40 TDP1 no CPT | RORgamma inh | DT40 TDP1 CPT | TDP1 inh | VP16 counter
Cc1ccc2cccc(NC(=O)c3cccc4c(Br)cccc34)c2n1 | / | / | / | 3% | /
CC1CCCN(S(=O)(=O)c2ccc(NC(=O)CNC3CCCC3)cc2)C1 (centres undefined) | ? | 12% | ? | / | 7%
CNC1=C(Br)C(=O)c2ccncc2C1=O | / | 2.2µM* | / | 1% | 5.6µM*
Cc1cccc(NCc2ccc([N+](=O)[O-])s2)c1 | -3% | 15% | -1% | / | 6%
O=C(O)CCN1Cc2ccccc2C1=O | -16% | 1% | -15% | 1% | -5%
O=C(NNC(=S)Nc1cccc(Cl)c1)c1ccccc1 | ? | -45% | ? | 4% | -9%
Cc1ccc(C)c(S(=O)(=O)NCCc2csc(-c3ccc(Cl)cc3)n2)c1 | 16µM* | / | 29µM* | 1% | /
CC(C)C[C@@H](CN1CCCC1CN1C(=S)NC[C@@H]1Cc1ccc(O)cc1)N1C[C@H](Cc2ccc(O)cc2)N(CC2CCCCC2)C1=S (some centres undefined) | 15µM* | / | 21µM* | / | /
COc1ccc(OC)c(C2N=C(N)Nc3nc4ccccc4n32)c1 (centres undefined) | 7% | / | -3% | 3% | /
CNC[C@@H]1OCc2ccccc2-c2c(n(C)c3ccccc23)C(=O)N([C@H](C)CO)C[C@@H]1C | 18µM* | / | ? | / | /
CCC(=O)Nc1ccc(S(=O)(=O)N2CCN(c3ccc(F)cc3)CC2)cc1 | -21% | -2% | -17% | 1% | -11%
COc1ccc(NC(=O)CN2C(=O)C(=O)c3ccccc32)c(OC)c1 | 6.5µM* | / | 4.1µM* | 0% | /
COc1cccc(-n2c(=O)c3c(C)c(C(=O)N(C)C)sc3n(Cc3ccc(F)cc3Cl)c2=O)c1 | 18µM* | / | ? | 4% | /
O=C(NCc1ccco1)C1(c2ccccc2)CCCC1 | 7.1µM* | 7% | 10µM* | 7% | -1%
Cc1cc(C)cc(Oc2nc(C(F)(F)F)nc3ccccc23)c1 | 21µM* | ? | 18µM* | -3% | -7%
CCOC(=O)c1[nH]c2ccc(F)cc2c1NC(=O)CN1CCN(C/C=C/c2ccccc2)CC1 | ? | ? | ? | 6% | ?
CCOC(=O)CNC(=O)CSc1ncnc2c1cnn2-c1ccc(Cl)cc1 | -24% | 23% | -14% | 8% | 3%
Clc1ccc(CN2CC[C@H]3C=CCc4cccc(c43)C2)cc1 | 21µM* | / | ? | 5% | /
COC(=O)c1ccc(C23CC4(C2)[C@H](CN(C)[C@@H]4c2ccccc2)C3c2ccc(C(F)(F)F)cc2)cc1 (some centres undefined) | ? | 2% | ? | 11% | -5%
O=C(c1ccco1)N1CCN(/C=C2\Nc3ccccc3C(=O)N2c2ccc(F)cc2)CC1 | -28% | / | -3% | 0% | /
O=C(/C=C/c1ccc([N+](=O)[O-])cc1)c1ccccc(=O)c1O | 3.3µM* | / | 2.6µM* | / | /
Cc1cc(C)cc(NC(=O)CSc2nc3ncccc3[nH]2)c1 | ? | / | ? | 6% | /
CC(C(=O)N1CCCc2ccccc21)N1C(=O)c2ccccc2C1=O (centres undefined) | ? | -26% | -14% | 1%[56.1 µM] | -3%
O=C(CSc1ccc(F)cc1)Nc1ccc(Br)cc1 | 18µM* | ? | -30% | -4% | -2%
OC(C1=CC(=Cc2ccncc2)c2ccccc21)c1ccncc1 (centres undefined) | 16µM* | / | ? | / | /
SMILES | DT40 TDP1 no CPT | RORgamma inh | DT40 TDP1 CPT | TDP1 inh | VP16 counter
COc1cccc2cc(C(=O)NCc3ccc(Cl)cc3)c(=N)oc12 | ? | 0.089µM* | 23µM* | -5% | ?
O=C(COc1ccc(Cl)cc1Br)N1CCN(S(=O)(=O)c2ccccc2)CC1 | ? | 3% | ? | 2% | 1%
COc1ccc(OCCC(=O)OCC(=O)c2ccc[nH]2)cc1 | 13% | 8% | 7% | -5% | 3%
Cc1[nH]c2ccccc2c1/C=N/NC(=O)c1cc(C(C)(C)C)[nH]n1 | -28% | 15% | 3% | 7% | 0%
Cc1ccccc1CNc1ncnc2c1ncn2C1OC(CO)C(O)C1O (centres undefined) | / | -5% | / | 8%[56.1 µM] | 3%
COc1cccc(NC(=O)Nc2nc(-c3ccc(OC)c(OC)c3)cs2)c1 | 7.3µM* | ? | 18µM* | 0% | ?
COc1ccc(C)cc1S(=O)(=O)NCc1ccccn1 | 2% | / | 1% | / | /
COc1cc(C(=O)NCC(c2cccs2)S(=O)(=O)c2cccs2)cc(OC)c1OC (centres undefined) | ? | / | ? | 0% | /
Cc1ccc(-n2cc(CNC(C)c3cnn(C)c3C)c(-c3ccc(F)cc3)n2)cc1 (centres undefined) | 2.9µM* | ? | 5.2µM* | / | -29%
O=c1c(-c2ccc(F)cc2)nc2cncnc2n1Cc1ccc(F)cc1 | -4% | 11% | -8% | / | -7%
Cc1ccnc2nc(C(=O)OCC(=O)NC3CCCC(C)C3C)nn12 (centres undefined) | 1.5µM* | / | -20% | 0% | /
CCOc1ccc(S(=O)(=O)Nc2ccc(F)cc2)c(C)c1C | 21µM* | ? | 26µM* | 6% | 18µM*
CCN(CC)CCCN(Cc1cc2cc3c(cc2[nH]c1=O)OCO3)C(=O)Nc1ccccc1OC | -21% | -16% | ? | 6% | 3%
Cc1ccc(N=CC2=C(O)CC(c3ccco3)CC2=O)cc1 (centres undefined) | -11% | ? | -26% | 2% | 23%
COc1ccccc1NC(=O)c1cc2c(=O)n(Cc3cccs3)ccc2nc1C | 23µM* | / | ? | 7% | /
Cc1c(NC(=O)c2ccc(S(=O)(=O)Nc3ccccc3F)cc2)c(=O)n(-c2ccccc2)n1C | 2% | / | 0% | 0% | /
CCOC(=O)c1c(N)n(-c2ccc(C)c(Cl)c2)c2nc3ccccc3nc12 | / | / | / | 1% | /
COc1ccc(Oc2ncc3nc(C)c(=O)n(Cc4ccc(F)cc4)c3n2)cc1 | 21µM* | ? | ? | / | 3%
COC(=O)c1ccc(NC(=O)CSc2nc3ccc(OC)cc3[nH]2)cc1 | 23µM* | / | 23µM* | / | /
Cc1cc(C)c2nc(N3CCC(C(=O)N4CCN(c5ncccn5)CC4)CC3)sc2c1 | ? | 17% | 16µM* | 7% | 8%
Cc1nn(C)c(C)c1NC(=O)COc1ccc(F)cc1Br | 13µM* | / | ? | 0% | /
CCCc1nc2ccccc2c(=O)n1/N=C/c1ccc(O)cc1O | -21% | ? | ? | 5% | 20µM*
NCCCN(Cc1ccc(Cl)cc1)c1ccc(Br)cn1 | 7.9µM* | / | 10µM* | / | /
